About 80 (0.04%) of roughly 200,000 compounds were called active.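 How the source made its calls: active means activation above the mean across all tested compounds plus 3 SD, cutoff set per campaign (cut at about 5.5% in these data); inactive means the rest.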 For the sample, actives were picked, then their nearest neighbours and some compounds at random.
Test: Hsp70 promoter-driven reporter induction – cell-based, HeLa, Hsp70 promoter luciferase, luminescence, 10 µM, primary screen (AID 1203);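 further: 100% = MG132 at 30 µM as the positive control and 0% = DMSO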
Conditions: at 10 µM, hits give high values, scaled: vehicle 0, proteasome-inhibitor control 100%

activation, inactive:
Cc1ccc(-n2c(SCC(=O)N3c4ccccc4Sc4ccccc43)nnc2-c2ccncc2)cc1 -0.33%, CC(=O)c1ccc(NC(=O)C(C)N(C)CC(=O)Nc2ccccc2Cl)cc1 (stereo unspecified) -0.06%, NS(=O)(=O)c1ccc(N=Cc2ccc(Br)s2)cc1 -0.31%, CC1CC(C)(C)NC(=S)N1CCC(=O)N1CCN(Cc2ccccc2)CC1 (stereo unspecified) -0.64%, Cc1ccc(N(Cc2cc3ccccc3[nH]c2=O)C(=O)c2cccs2)cc1 -0.18%, Cc1ccc(N(C(=O)c2sc(C)nc2C)C(C(=O)NC(C)(C)C)c2ccncc2)cc1 (stereo unspecified) -0.38%, COC(=O)CN1C(=S)N(c2ccccc2)C(=O)C1CC(=O)Nc1ccc(Cl)cc1 (stereo unspecified) -0.13%, COc1ccc(CC(=O)Nc2cc(S(=O)(=O)N3CCCCC3)ccc2N2CCN(C)CC2)cc1 -0.39%, COc1ccc(/C=C/C(=O)Nc2ccc(C34CC5CC(CC(O)(C5)C3)C4)cc2)cc1OC 0.8%, CCOC(=O)C/C(C)=N\Nc1ccc([N+](=O)[O-])cc1[N+](=O)[O-] 0.04%, CC(C)c1ccc(C2C(C#N)=C(N)Oc3c2oc(CO)cc3=O)cc1 (stereo unspecified) -0.2%, CNC(=S)N1CCN(c2ccccn2)CC1 0.23%, C/C(=N\Nc1ncc(Cl)cc1Cl)c1cccs1 -0.17%, Cc1cccc(NC(=S)Nc2ccc3cn[nH]c3c2)c1 -0.39%, CCOC(=O)NC(=O)CSc1nnc(SCCC(=O)O)s1 -0.37%, O=C(Nc1cccc(Cl)c1)Nc1ccccc1NS(=O)(=O)c1cccs1 -0.23%, Cc1ccc(NC(=O)OCc2cncs2)cc1 0.06%, O=C(Nc1ccccc1F)c1ccccc1-c1ccc(C(F)(F)F)cc1 -0.36%, COc1ccc(NC(=O)CSc2nnc(-c3ccccc3F)n2C2CC2)cc1S(N)(=O)=O -0.2%, O=C(CC(=O)N/N=C\c1ccc(F)cc1)NCCc1ccccc1 -0.23%, CCc1cc2c(=O)c(-c3ccc(F)cc3)c(C(F)(F)F)oc2cc1OCC(=O)O -0.05%

Source: PubChem BioAssay AID1203 (The Scripps Research Institute Molecular Screening Center, 2008)
